Assay [1] can be described thus: resazurin metabolic signal in HepG2 cells – cell-based, resazurin fluorescence, 24 h, PK04 Diversity Set, profiling panel (AID 1172). Also: test concentration not given here. The note with it: HepG2 viability, higher = more signal. (In general: Resazurin is reduced to fluorescent resorufin, in cell work by metabolically active cells.)
Assay [2] can be described thus: budding yeast growth changes without added modifier – OD600, strain BY4716, 24 h, basal condition, primary screen (AID 1173). The note with it: S. cerevisiae BY4716 growth, OD600, 24 h; higher = more signal, called active from +8 up or from −8 down.
The nature of assay [3]: viability profiling in MM1S myeloma cells – cell-based, resazurin fluorescence, basal, 24 h, PK04 Diversity Set, profiling panel (AID 1174).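 Also: MM1S multiple myeloma cell line; test concentration not given here.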 The note with it: higher = more signal, called active from +8 up or from −8 down.
In assay [4] the target is Dihydroorotate dehydrogenase (quinone), mitochondrial (Plasmodium falciparum (isolate 3D7)) (UniProt Q08210). The assay is described as follows: inhibition of P. falciparum DHODH – biochemical, C-terminal His tag, absorbance 600 nm, primary screen (AID 1175).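 Also: recombinant parasite enzyme with a five histidine tag at its C terminus; test concentration not given here.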 The note with it: PfDHODH enzyme, DCIP absorbance 600 nm; higher = more signal, called active from +8 up or from −8 down.
Dihydroorotate dehydrogenase (quinone), mitochondrial (Plasmodium falciparum (isolate 3D7)), sequence (Q08210 whole entry, looked up): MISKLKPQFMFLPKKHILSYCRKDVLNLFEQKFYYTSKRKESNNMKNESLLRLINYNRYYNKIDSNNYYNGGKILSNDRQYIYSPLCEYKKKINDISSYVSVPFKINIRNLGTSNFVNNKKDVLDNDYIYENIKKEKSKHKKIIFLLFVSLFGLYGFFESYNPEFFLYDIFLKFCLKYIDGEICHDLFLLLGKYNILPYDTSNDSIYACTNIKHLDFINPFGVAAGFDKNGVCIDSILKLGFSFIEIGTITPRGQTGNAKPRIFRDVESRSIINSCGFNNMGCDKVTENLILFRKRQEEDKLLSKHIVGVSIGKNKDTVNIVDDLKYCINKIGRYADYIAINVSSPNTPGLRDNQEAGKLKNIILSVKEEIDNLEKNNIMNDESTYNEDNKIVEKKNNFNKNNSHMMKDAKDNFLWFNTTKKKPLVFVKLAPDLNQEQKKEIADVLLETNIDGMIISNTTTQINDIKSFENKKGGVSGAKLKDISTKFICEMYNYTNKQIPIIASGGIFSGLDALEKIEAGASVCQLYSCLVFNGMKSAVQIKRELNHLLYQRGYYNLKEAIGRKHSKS

Assay [5] can be described thus: growth modulation of vineyard yeast isolate – strain RM11-1a, OD600, basal, 24 h, primary screen (AID 1177).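 Also: cultures grown under basal conditions with no added stressor; test concentration not given here.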 The note with it: S. cerevisiae RM11-1a growth, OD600, 24 h; higher = more signal, called active from +8 up or from −8 down.
Assay [6] can be described thus: growth of efflux-deficient E. coli DRC39 – strain DRC39, OD650, 24 h, E. coli filamentation inducers, primary screen (AID 1178).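 Also: growth measured as culture turbidity by optical density at 650 nm; test concentration not given here.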 The conditions noted are these: E. coli DRC39 acrAB, higher = more signal, called active from +8 up or from −8 down.
Assay [7] in a line: growth of efflux-deficient E. coli DRC39 – strain DRC39, OD650, 48 h, E. coli filamentation inducers, primary screen (AID 1179).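 Also: screen aims at cell division blockers that make cells filament.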 The conditions noted are these: E. coli DRC39 delta-acrAB growth, higher = more signal, called active from +8 up or from −8 down.
The nature of assay [8]: viability profiling in RPMI8226 myeloma cells – cell-based, resazurin fluorescence, basal, 24 h, PK04 Diversity Set, profiling panel (AID 1180).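 Also: RPMI8826 multiple myeloma cell line at 5000 cells per well; test concentration not given here.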 The conditions noted are these: higher = more signal.
Assay [9] deals with E3 ubiquitin-protein ligase XIAP (Homo sapiens) (UniProt P98170). The assay is described as follows: small molecules binding XIAP protein – biophysical, small-molecule microarray, fluorescence 635 nm, primary screen (AID 1181).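 Also: score merges 667 nm emission and signal to noise over triplicate slides.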 The note with it: higher = more signal.
E3 ubiquitin-protein ligase XIAP (Homo sapiens), sequence (P98170 whole entry, looked up): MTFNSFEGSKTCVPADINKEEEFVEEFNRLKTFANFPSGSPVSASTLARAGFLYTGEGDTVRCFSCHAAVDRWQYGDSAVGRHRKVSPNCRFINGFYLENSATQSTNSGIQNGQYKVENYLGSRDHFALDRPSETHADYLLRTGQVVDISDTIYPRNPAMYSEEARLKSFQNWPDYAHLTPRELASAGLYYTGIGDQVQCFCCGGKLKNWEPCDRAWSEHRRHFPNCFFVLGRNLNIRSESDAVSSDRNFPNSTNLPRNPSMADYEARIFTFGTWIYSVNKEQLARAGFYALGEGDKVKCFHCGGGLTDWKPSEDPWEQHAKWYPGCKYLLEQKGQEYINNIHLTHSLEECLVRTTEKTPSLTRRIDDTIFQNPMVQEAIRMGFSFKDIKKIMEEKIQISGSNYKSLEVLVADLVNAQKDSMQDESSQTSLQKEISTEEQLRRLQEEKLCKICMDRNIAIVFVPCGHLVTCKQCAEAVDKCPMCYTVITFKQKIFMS

Activity calls are given as the source filed them.

As to `CCOC(=O)[C@H]1C/C=C/C[C@H](C(=O)OCC)C(=O)O[C@H]2[C@@H](OC)O[C@H](CO)[C@@H](OC(=O)Nc3ccc(Br)cc3)[C@@H]2OC1=O`, the z-score is -6.68 in [1]; -1.68 (inactive) in assay [2]; -9.26 (active) in assay [3]; 0.424 (inactive) in [5]; 1.65 (inactive) in [6]; 1.93 (inactive) in assay [7]. Besides, in [8], the z-score was -7.26. In addition, the composite z-score in assay [4] was -1.48 (inactive); in assay [9], 0.0223.
For the compound `COC(=O)c1c(CC[C@@H](CO)NC(=O)N[C@H](Cn2cc(-c3cncn3C)nn2)C(C)C)oc(C(C)=O)c1C(=O)OC`, the z-score in assay [1] is -0.623; in assay [2] it was -0.476 (inactive); in assay [3], 0.254 (inactive); in assay [5], -1.06 (inactive); in assay [6] it was 2.37 (inactive); in assay [7], 1.47 (inactive). This compound gave a z-score in assay [8] of -0.0832. Besides, the composite z-score is -4.63 (inactive) in [4] and -0.0884 in assay [9].
As to `CN(C)C(=O)[C@@]1(Cc2ccccc2N=[N+]=[N-])N=C(c2ccc(OCCCO)cc2)O[C@H]1c1ccccc1CN=[N+]=[N-]`, the z-score in assay [1] was 1.12; in assay [2] it was -1.4 (inactive); in assay [3] it was -0.437 (inactive); in assay [5] it was -0.726 (inactive); in assay [6], 2.45 (inactive); in [7] it was 0.842 (inactive). Also, the z-score in assay [8] is -1.67. Also, the composite z-score was -0.812 (inactive) in [4] and 0.229 in assay [9].
On to `COc1ccc([Si](C)(C)[C@H]2[C@H](CCO)O[C@@]3(C(=O)N(Cc4ccc(N5CCCCC5=O)cc4)c4ccccc43)[C@@H]2C)cc1`, for which the z-score in assay [1] is -1.69; in assay [2], -1.07 (inactive); in [3], -7.58 (inactive); in assay [5], 2 (inactive); in [6] it was 2.18 (inactive); in assay [7], -0.0822 (inactive). This compound gave a z-score in [8] of -2.73. Also, the composite z-score in assay [4] is -5.37 (inactive); in assay [9], 0.0223.
As to `C=CCNC(=O)[C@H]1[C@@H]2C(=O)O[C@@H](c3ccccc3)[C@@H](c3ccccc3)N2[C@@H](c2ccccc2OCCO)[C@]12C(=O)N(C(=O)OCCOC)c1ccc(C#CCNC(N)=O)cc12`, the z-score in [1] is 0.834; in assay [2], 0.338 (inactive); in assay [3] it was 1.71 (inactive); in assay [5] it was 1.04 (inactive); in assay [6], 0.845 (inactive); in assay [7] it was 1.06 (inactive). In [8], this compound registered a z-score of 1.72. For the same compound, the composite z-score was -1.11 (inactive) in [4] and -0.23 in [9].
For `CC(C)N1CC=CC23O[C@@H]4/C=C\CCCOC(=O)C4[C@H]2C(=O)N(CCCCCO)[C@@H]3C1=O` (some centres undefined), the z-score in [1] is 0.46; in [2], -1.08 (inactive); in assay [3] it was 1.35 (inactive); in [5] it was -0.354 (inactive); in assay [6] it was 1.26 (inactive); in [7] it was 1.29 (inactive). The compound further gave a z-score in [8] of 1.13. The composite z-score in assay [4] is 0.623 (inactive); in assay [9], 0.973.
Turning to `COCCOC(=O)N1C(=O)[C@@]2(c3cc(C#CCCO)ccc31)[C@H](C(=O)N1CCCCCCC1)[C@H]1C(=O)O[C@H](c3ccccc3)[C@H](c3ccccc3)N1[C@@H]2c1ccc(O)cc1`, the z-score is 0.801 in [1]; -1.74 (inactive) in assay [2]; 1.14 (inactive) in assay [3]; -2.75 (inactive) in assay [5]; 0.561 (inactive) in assay [6]; 1.43 (inactive) in [7]. The compound also registered a z-score in assay [8] of 0.613. Besides, the values for the composite z-score in [4] and in assay [9] were 0.138 (inactive) and 0.144, respectively.
Take `O=C(CS)NCCCCCNC(=O)[C@H]1C[C@H]2C(=O)N3CCC[C@H]3C(=O)N2[C@H]1c1ccc(O)cc1`: the z-score was 0.743 in assay [1]; -1.04 (inactive) in assay [2]; 0.613 (inactive) in assay [3]; -0.881 (inactive) in assay [5]; 1.2 (inactive) in assay [6]; 1.34 (inactive) in [7]. In assay [8], the z-score is 1.09. Moreover, the composite z-score is -0.581 (inactive) in [4] and -0.02 in assay [9].
On to `C=CC[C@@]12N=C(c3ccc(OCCCO)cc3)O[C@@H]1c1ccccc1CN(Cc1ccccc1)C2=O`, for which the z-score in [1] was -0.806; in assay [2], -0.251 (inactive); in assay [3], -3.75 (inactive); in assay [5], 1.77 (inactive); in [6] it was 1.4 (inactive); in assay [7], 0.485 (inactive). The z-score in assay [8] was -3.21. Further, the composite z-score in assay [4] is 1.27 (inactive); in assay [9], -0.0473.
As for `[N-]=[N+]=NCc1ccccc1C[C@@]1(C(=O)N2CCOCC2)N=C(c2ccc(OCCCO)cc2)O[C@@H]1c1ccccc1N=[N+]=[N-]`, the z-score in [1] was 0.164; in assay [2], -1.37 (inactive); in [3], -1.22 (inactive); in [5], 1.12 (inactive); in [6], 2.06 (inactive); in assay [7] it was 0.612 (inactive). This compound also had a z-score in assay [8] of -1.62. The composite z-score is 0.503 (inactive) in assay [4] and 0.152 in assay [9].
Turning to `Cc1ccc(S(=O)(=O)c2cc3oc2CC[C@@H](CO)NC(=O)N(C)Cc2cn(nn2)C[C@H](Cc2ccccc2)NC3=O)cc1`, the z-score in assay [1] is 1.02; in assay [2], -2.64 (inactive); in assay [3], 1.42 (inactive); in assay [5] it was 0.288 (inactive); in assay [6], 1.74 (inactive); in assay [7] it was 1.3 (inactive). For the same compound, the z-score in assay [8] was found to be 1.03. For the same compound, the composite z-score was 0.164 (inactive) in assay [4] and 0.0975 in [9].

(Values after PubChem BioAssay.)
